Here are results for 9 compounds from PubChem BioAssay (NCI).

What all share (assay): NCI-60 one-dose screen, 48 h (100 = growth as untreated, 0 = no growth, -100 = all killed)
One experiment concerns SK-MEL-2 melanoma. Particulars: 10 µM unless noted.
A further experiment deals with SN12C renal. Particulars: 10 µM unless noted.
The test system of a further experiment is UO-31 renal. Particulars: 10 µM unless noted.
A further experiment deals with TK-10 renal. The settings on record: 10 µM unless noted.
Another experiment relates to ACHN renal. Particulars: 10 µM unless noted.
The subject of a further experiment is CAKI-1 renal. Particulars: 10 µM unless noted.
The next experiment deals with A498 renal. The settings on record: 10 µM unless noted.
The next experiment has as its system CCRF-CEM leukemia. Particulars: 10 µM unless noted.
The subject of the next experiment is MOLT-4 leukemia. Particulars: 10 µM unless noted.
In a further experiment the test system is SR leukemia. Particulars: 10 µM unless noted.
The subject of another experiment is RPMI-8226 leukemia. The settings on record: 10 µM unless noted.
The test system of the next experiment is OVCAR-8 ovarian. Particulars: 10 µM unless noted.
In another experiment the test system is OVCAR-5 ovarian. Particulars: 10 µM unless noted.
The next experiment deals with OVCAR-4 ovarian. Particulars: 10 µM unless noted.
Another experiment deals with SK-OV-3 ovarian. The settings on record: 10 µM unless noted.
The next experiment has as its system IGROV1 ovarian. Particulars: 10 µM unless noted.
The next experiment has as its system OVCAR-3 ovarian. The settings on record: 10 µM unless noted.
The test system of another experiment is HS 578T breast. Particulars: 10 µM.
The next experiment concerns NCI/ADR-RES ovarian. Particulars: 10 µM unless noted.
The test system of a further experiment is EKVX NSCLC. Particulars: 10 µM unless noted.

Compounds without any hit were thinned out: in the full panel of roughly 83,000, 20% have a hit.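 Compound tested at a single concentration for 48 hours in 96-well plates; a percent growth value below 10 was scored as active.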 Unmarked numbers belong to inactive results. Calls of active or inactive are those of the source.

As for `COc1ccc(-c2n[nH]nc2-c2cc(OC)c3c(c2)OCO3)cc1`, the growth with SK-MEL-2 melanoma is 6.64% (active); in the experiment on SN12C renal, 23%; with UO-31 renal, 20.1%; in the experiment on TK-10 renal, 47.7%; in the experiment with ACHN renal, 29.6%; in the experiment on CAKI-1 renal, -2.7% (active). For the same compound, the growth was -9.3% (active) in the experiment on A498 renal; -4.86% (active) in the experiment with CCRF-CEM leukemia; -15.3% (active) in the experiment with MOLT-4 leukemia; -30.8% (active) in the experiment on SR leukemia; 9.65% (active) in the experiment with RPMI-8226 leukemia; 6.23% (active) in the experiment with OVCAR-8 ovarian. The growth in the experiment with OVCAR-5 ovarian is 42.7%; in the experiment with OVCAR-4 ovarian it was 51.7%; with SK-OV-3 ovarian it was -6.92% (active); in the experiment with IGROV1 ovarian, -17.4% (active); with OVCAR-3 ovarian, -14.6% (active); in the experiment with HS 578T breast, 15%. Moreover, the growth in the experiment on NCI/ADR-RES ovarian was 0.386% (active).

On to `N#Cc1c(N)c(C(=O)c2ccc3c(c2)OCCO3)n2c1CCCC2`, for which the growth is 6.49% (active) with SK-MEL-2 melanoma; 42.7% in the experiment on SN12C renal; 34.4% in the experiment with UO-31 renal; 39.9% in the experiment with TK-10 renal; 39% in the experiment with ACHN renal; 4.26% (active) in the experiment on CAKI-1 renal. In addition, the growth in the experiment with A498 renal is 38.8%; with CCRF-CEM leukemia, 30.5%; with MOLT-4 leukemia, 12.3%; in the experiment on SR leukemia it was -20% (active); in the experiment on RPMI-8226 leukemia, 4.91% (active); in the experiment on OVCAR-8 ovarian it was 31.5%. Also, the growth is 57.9% in the experiment on OVCAR-5 ovarian; 81.2% in the experiment with OVCAR-4 ovarian; 31.3% in the experiment with SK-OV-3 ovarian; 10.8% in the experiment on IGROV1 ovarian; -3.73% (active) in the experiment on OVCAR-3 ovarian; 36.3% in the experiment with HS 578T breast. The growth in the experiment with NCI/ADR-RES ovarian is 8.36% (active).

For `COc1ccc(-c2[nH]nc(N)c2-c2cc(OC)c(OC)c(OC)c2)cc1`, the growth with SK-MEL-2 melanoma was 42.5%; in the experiment on SN12C renal, 33%; with UO-31 renal, 20.4%; in the experiment with TK-10 renal, 34.9%; with ACHN renal, 25.5%; with CAKI-1 renal, 5.73% (active). Also, the growth was -8.24% (active) in the experiment with A498 renal; -5.92% (active) with CCRF-CEM leukemia; -2.96% (active) with MOLT-4 leukemia; -23.7% (active) with SR leukemia; -8.96% (active) with RPMI-8226 leukemia; 7.81% (active) in the experiment on OVCAR-8 ovarian. Moreover, the growth in the experiment on OVCAR-5 ovarian is 38.8%; with OVCAR-4 ovarian, 64.2%; with SK-OV-3 ovarian, 4.97% (active); in the experiment on IGROV1 ovarian it was 1.08% (active); in the experiment with OVCAR-3 ovarian it was -28.3% (active); in the experiment with HS 578T breast, 25.6%. Further, the growth in the experiment with NCI/ADR-RES ovarian was -9.45% (active).

For the compound `CCCN(CCC)CC(O)COc1ccccc1C(=O)Nc1ccccc1` (configuration not stated), the growth with SK-MEL-2 melanoma is 58%; in the experiment on SN12C renal, 81.6%; in the experiment with UO-31 renal, 78.1%; in the experiment on TK-10 renal it was 111%; in the experiment on ACHN renal, 77.2%; in the experiment with CAKI-1 renal, 57.5%. Also, the growth is 53.9% in the experiment with A498 renal; 71.2% in the experiment with CCRF-CEM leukemia; 78% with MOLT-4 leukemia; 28.7% with SR leukemia; 71.4% with RPMI-8226 leukemia; 84.3% in the experiment on OVCAR-8 ovarian. Besides, the growth in the experiment on OVCAR-5 ovarian was 115%; in the experiment on OVCAR-4 ovarian it was 85%; in the experiment on SK-OV-3 ovarian, 67.4%; in the experiment with IGROV1 ovarian, 113%; with HS 578T breast, 80.9%.

On to `O=C(Nc1ccc(Cl)c(C(F)(F)F)c1)c1ccc(Nc2ccc(Cl)nn2)cc1`, for which the growth was 83.3% with SK-MEL-2 melanoma; 55.7% in the experiment with EKVX NSCLC; 78.9% in the experiment on SN12C renal; 0.31% (active) in the experiment on UO-31 renal; 51.6% with A498 renal; 44.8% with CCRF-CEM leukemia. Also, the growth in the experiment with MOLT-4 leukemia was 43.7%; in the experiment with RPMI-8226 leukemia, 38.3%; in the experiment on OVCAR-8 ovarian, 55.2%; with OVCAR-5 ovarian, 76.7%; in the experiment on OVCAR-4 ovarian, 42.2%; in the experiment with SK-OV-3 ovarian, 85.3%. For the same compound, the growth in the experiment on IGROV1 ovarian is 87.6%; in the experiment with OVCAR-3 ovarian it was 66.8%; in the experiment on HS 578T breast, 85.7%; in the experiment with NCI/ADR-RES ovarian it was 61.1%.

In the case of `Cc1cc(NC(=O)C2c3ccccc3C(=O)N(CC(C)C)C2c2cccs2)no1` (configuration not stated), the growth is 50.7% in the experiment on SK-MEL-2 melanoma; -30.9% (active) in the experiment with SN12C renal; -89.7% (active) in the experiment with UO-31 renal; -5.69% (active) in the experiment on TK-10 renal; 0.299% (active) in the experiment with ACHN renal; -40.1% (active) in the experiment on CAKI-1 renal. For the same compound, the growth in the experiment with A498 renal is 113%; with CCRF-CEM leukemia, -13% (active); in the experiment with MOLT-4 leukemia, 16.7%; in the experiment with SR leukemia, 7.23% (active); in the experiment on RPMI-8226 leukemia, 3.73% (active); in the experiment on OVCAR-8 ovarian, 3.68% (active). Besides, the growth in the experiment with OVCAR-5 ovarian was 31.5%; with OVCAR-4 ovarian it was -8.84% (active); in the experiment with SK-OV-3 ovarian, 94.7%; with IGROV1 ovarian it was 16.2%; with OVCAR-3 ovarian, -53.6% (active); in the experiment on HS 578T breast, 67.7%.

Take `O=C(NCC(c1ccsc1)N1CCCCCC1)c1ccc(C(F)(F)F)cc1` (configuration not stated): the growth in the experiment on SK-MEL-2 melanoma is 94.3%; with SN12C renal, 96.8%; in the experiment with UO-31 renal, 88.1%; with TK-10 renal, 94.5%; in the experiment on ACHN renal it was 103%; with CAKI-1 renal, 85%. In addition, the growth was 89.4% in the experiment on A498 renal; 96.2% in the experiment with CCRF-CEM leukemia; 78.2% in the experiment on MOLT-4 leukemia; 85.8% with SR leukemia; 88.8% in the experiment with RPMI-8226 leukemia; 102% with OVCAR-8 ovarian. Besides, the growth was 106% in the experiment on OVCAR-5 ovarian; 94.6% with OVCAR-4 ovarian; 109% in the experiment with SK-OV-3 ovarian; 96.8% with IGROV1 ovarian; 103% in the experiment on OVCAR-3 ovarian; 102% with HS 578T breast.

Take `CSC1=NC(=Nc2c(C)cccc2C)C2(CCC(C(C)(C)C)CC2)N1c1ccc(Cl)cc1` (configuration not stated): the growth in the experiment with SK-MEL-2 melanoma is 49.9%; with SN12C renal, 42.1%; in the experiment on UO-31 renal, 34.8%; with TK-10 renal, 61.3%; in the experiment with ACHN renal, 34.5%; with CAKI-1 renal, 12%. Moreover, the growth with A498 renal is 71.5%; with CCRF-CEM leukemia, 36.9%; in the experiment on MOLT-4 leukemia, 23.5%; with SR leukemia, 26%; in the experiment on RPMI-8226 leukemia, 51.5%; in the experiment on OVCAR-8 ovarian, 31.6%. Moreover, the growth in the experiment on OVCAR-5 ovarian is 72.1%; in the experiment on OVCAR-4 ovarian it was 60%; in the experiment on SK-OV-3 ovarian, 57.6%; in the experiment with IGROV1 ovarian it was 55.4%; in the experiment with OVCAR-3 ovarian it was 55.3%.

Take `CC(COC(=O)c1ccccc1)N1CC2CCC(C1)O2` (configuration not stated): the growth in the experiment with SK-MEL-2 melanoma is 107%; in the experiment with SN12C renal it was 99.8%; with UO-31 renal it was 86%; in the experiment on TK-10 renal it was 111%; with ACHN renal it was 104%; in the experiment on CAKI-1 renal, 96.5%. Also, the growth is 89.5% in the experiment on A498 renal; 92.7% with CCRF-CEM leukemia; 100% with MOLT-4 leukemia; 93.2% in the experiment on SR leukemia; 99.1% in the experiment on RPMI-8226 leukemia; 93.9% with OVCAR-8 ovarian. Also, the growth in the experiment with OVCAR-5 ovarian was 101%; in the experiment with OVCAR-4 ovarian it was 107%; in the experiment on SK-OV-3 ovarian, 96.1%; in the experiment with IGROV1 ovarian it was 113%; with OVCAR-3 ovarian it was 104%; in the experiment with HS 578T breast, 105%. Moreover, the growth in the experiment on NCI/ADR-RES ovarian is 111%.
